Holding throughout (parameters): scale not given: direction of the effect not stated beside the values
The target of assay [1] is Protein translocase subunit SecA (Escherichia coli (strain K12)) (UniProt P10408). Briefly: Assay to Identify E. coli SecA ATPase Inhibitors. The format is functional. The note with it: 30 µM.
Assay [2] addresses T1, Ubiquitin-activating enzyme e1, putative (Leishmania donovani (strain BPK282A1)) (UniProt E9BSI1).
T1 sequence (whole entry): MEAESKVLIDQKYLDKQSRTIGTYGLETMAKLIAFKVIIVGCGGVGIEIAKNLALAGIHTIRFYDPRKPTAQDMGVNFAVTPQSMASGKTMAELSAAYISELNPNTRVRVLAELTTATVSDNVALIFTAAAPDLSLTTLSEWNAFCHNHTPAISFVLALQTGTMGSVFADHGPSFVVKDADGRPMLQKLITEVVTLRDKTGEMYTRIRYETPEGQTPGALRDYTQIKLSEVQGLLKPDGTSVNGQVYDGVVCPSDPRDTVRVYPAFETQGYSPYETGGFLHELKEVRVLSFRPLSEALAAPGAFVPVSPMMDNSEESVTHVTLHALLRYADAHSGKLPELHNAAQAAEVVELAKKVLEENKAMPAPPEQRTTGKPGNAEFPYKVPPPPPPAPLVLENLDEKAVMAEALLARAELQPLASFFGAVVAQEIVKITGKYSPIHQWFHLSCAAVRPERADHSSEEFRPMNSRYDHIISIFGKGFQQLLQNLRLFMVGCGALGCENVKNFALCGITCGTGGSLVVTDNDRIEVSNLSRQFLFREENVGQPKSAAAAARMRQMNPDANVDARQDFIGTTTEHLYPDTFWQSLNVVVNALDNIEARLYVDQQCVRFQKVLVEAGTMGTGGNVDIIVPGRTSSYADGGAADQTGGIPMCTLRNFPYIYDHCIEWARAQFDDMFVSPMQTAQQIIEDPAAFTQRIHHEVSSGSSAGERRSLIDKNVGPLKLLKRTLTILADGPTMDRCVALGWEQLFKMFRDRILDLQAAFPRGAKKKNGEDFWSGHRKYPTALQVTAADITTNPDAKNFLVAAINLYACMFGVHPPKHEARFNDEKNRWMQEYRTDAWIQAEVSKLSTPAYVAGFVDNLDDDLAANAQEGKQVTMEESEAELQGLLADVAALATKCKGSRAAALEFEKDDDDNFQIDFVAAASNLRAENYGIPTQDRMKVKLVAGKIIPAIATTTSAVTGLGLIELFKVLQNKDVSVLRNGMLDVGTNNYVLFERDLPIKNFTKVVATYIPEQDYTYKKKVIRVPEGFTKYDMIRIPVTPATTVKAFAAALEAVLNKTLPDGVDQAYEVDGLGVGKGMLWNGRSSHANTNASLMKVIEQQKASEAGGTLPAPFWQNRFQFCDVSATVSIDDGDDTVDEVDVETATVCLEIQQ
Briefly: Leishmania donovani Ubiquitin Activating Enzyme (LdE1). The format is functional. Particulars: 30 µM.

Assay [3] addresses AMP-activated protein kinase, AMPK (Homo sapiens) (UniProt P54646+O43741+P54619+Q9UGJ0+Q9Y478+Q13131+Q9UGI9). Briefly: AMP-dependent Kinase enzyme assay. An in vitro enzyme assay that detects ADP turnover that is directly proportional to AMPK activity. This uses naive AMPK that is activated during the assay with MK-8722. The class given is functional. The note with it: 30 µM.

Assay [4] deals with Sialic acid-binding Ig-like lectin 9 (Homo sapiens) (UniProt Q9Y336). Briefly: Hs-Siglec9 ALPHAscreen SOP 20170721. The note with it: 10 µM. Background: In Alpha technology, singlet oxygen from a donor bead excites a nearby acceptor bead.
Chain of Sialic acid-binding Ig-like lectin 9 (Homo sapiens) (Q9Y336 whole entry): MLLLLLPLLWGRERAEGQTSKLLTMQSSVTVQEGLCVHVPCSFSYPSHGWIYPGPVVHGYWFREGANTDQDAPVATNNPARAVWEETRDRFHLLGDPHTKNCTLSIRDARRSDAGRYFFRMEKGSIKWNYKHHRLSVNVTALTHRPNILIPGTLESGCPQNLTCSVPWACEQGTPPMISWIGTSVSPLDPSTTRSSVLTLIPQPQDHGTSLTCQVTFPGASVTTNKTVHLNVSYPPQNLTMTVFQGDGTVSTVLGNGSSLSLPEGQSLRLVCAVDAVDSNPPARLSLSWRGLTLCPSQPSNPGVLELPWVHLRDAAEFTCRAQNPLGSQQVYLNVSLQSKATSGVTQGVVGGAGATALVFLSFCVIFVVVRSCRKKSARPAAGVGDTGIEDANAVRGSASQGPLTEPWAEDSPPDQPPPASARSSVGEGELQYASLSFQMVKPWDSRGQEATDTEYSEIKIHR
For the next assay, the system named is Trypanosoma cruzi. Briefly: Trypanosoma cruzi phosphomannomutase and mannose-1-phosphate guanylyltransferase assay. The class given is functional. Particulars: 10 µM.
In assay [5] the target is T2, Arginase-2, mitochondrial (Homo sapiens) (UniProt P78540).
T2 sequence (whole entry): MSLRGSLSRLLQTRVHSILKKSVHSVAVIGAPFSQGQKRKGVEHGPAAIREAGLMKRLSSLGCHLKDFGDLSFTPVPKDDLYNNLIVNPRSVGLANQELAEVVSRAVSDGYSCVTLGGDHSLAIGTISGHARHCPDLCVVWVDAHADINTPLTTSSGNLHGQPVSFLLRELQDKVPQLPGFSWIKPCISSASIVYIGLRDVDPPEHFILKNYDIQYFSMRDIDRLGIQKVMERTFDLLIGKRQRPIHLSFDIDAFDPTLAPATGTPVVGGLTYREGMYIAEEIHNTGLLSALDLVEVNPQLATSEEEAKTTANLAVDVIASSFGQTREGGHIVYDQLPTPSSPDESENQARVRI
Put plainly: in vitro enzyme assay to detect the production of urea directly proportional to the activity of Arginase II. Note: in the data most compounds retested in dose-response had high values. The class given is functional. The note with it: 33.3 µM.

Assay [6] addresses T3, Proteasome subunit beta (Trypanosoma cruzi) (UniProt O96673).
T3 sequence (whole entry): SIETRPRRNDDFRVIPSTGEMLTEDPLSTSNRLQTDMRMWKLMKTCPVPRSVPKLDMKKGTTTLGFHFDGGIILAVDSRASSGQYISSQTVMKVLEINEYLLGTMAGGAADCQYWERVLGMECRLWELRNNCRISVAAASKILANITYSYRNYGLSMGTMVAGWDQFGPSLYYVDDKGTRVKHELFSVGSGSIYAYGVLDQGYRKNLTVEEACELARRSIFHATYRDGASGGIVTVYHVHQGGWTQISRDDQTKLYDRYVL
Put plainly: Trypanosoma cruzi proteasome chymotrypsin-like activity (TcProtChymo) assay. Note: in the data most compounds retested in dose-response had high values. The class given is functional. The note with it: 9.37 µM.

The species named for a further assay is Homo sapiens. Put plainly: To identify inhibition of the IFN signalling (Jak-Stat) pathway via expression of an eGFP reporter gene under the control of an IFN-stimulated response element (ISRE) containing MxA promoter. The class given is functional. Particulars: 30 µM. (In a reporter assay the amount or activity of a reporter protein is the signal.)
In assay [7] the target is T4, Tyrosyl-tRNA synthetase, putative (Trypanosoma cruzi (strain CL Brener)) (UniProt Q4DSP6).
T4 sequence (whole entry): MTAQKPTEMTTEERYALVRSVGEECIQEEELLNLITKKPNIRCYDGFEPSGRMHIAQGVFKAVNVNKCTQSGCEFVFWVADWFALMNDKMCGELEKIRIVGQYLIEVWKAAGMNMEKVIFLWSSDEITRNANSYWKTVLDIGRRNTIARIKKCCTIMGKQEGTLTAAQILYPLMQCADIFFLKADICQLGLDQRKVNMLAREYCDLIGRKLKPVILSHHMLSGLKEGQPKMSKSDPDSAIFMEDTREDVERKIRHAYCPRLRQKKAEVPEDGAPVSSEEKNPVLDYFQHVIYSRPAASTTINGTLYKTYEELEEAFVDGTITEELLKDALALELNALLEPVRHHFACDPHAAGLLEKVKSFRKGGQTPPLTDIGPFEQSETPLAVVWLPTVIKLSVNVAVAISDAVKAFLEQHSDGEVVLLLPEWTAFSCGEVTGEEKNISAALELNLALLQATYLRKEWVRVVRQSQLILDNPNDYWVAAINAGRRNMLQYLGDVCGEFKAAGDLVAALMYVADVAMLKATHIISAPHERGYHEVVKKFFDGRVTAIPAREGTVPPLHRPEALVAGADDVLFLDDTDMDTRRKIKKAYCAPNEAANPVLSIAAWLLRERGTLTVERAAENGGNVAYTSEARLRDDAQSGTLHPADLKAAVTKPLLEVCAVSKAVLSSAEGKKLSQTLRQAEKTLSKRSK
Briefly: Trypanosoma cruzi tyrosyl tRNA synthetase (TcYRS) _High Tyrosine SOP. Note: in the data most compounds retested in dose-response had high values. The format is functional. The note with it: 30 µM.

Assay [8] concerns the target T4, Tyrosyl-tRNA synthetase, putative (Trypanosoma cruzi (strain CL Brener)). Put plainly: Trypanosoma cruzi tyrosyl tRNA synthetase (TcYRS) SOP. The class given is functional. Particulars: 30 µM.
Assay [9] deals with Chromo domain-containing protein 1 (Saccharomyces cerevisiae (strain ATCC 204508 / S288c) (Baker's yeast)) (UniProt P32657). Put plainly: ScCHD-1 Enzyme Inhibition Assay. Note: in the data most compounds retested in dose-response had high values. Particulars: 30 µM. The format is functional.
Chain of Chromo domain-containing protein 1 (Saccharomyces cerevisiae (strain ATCC 204508 / S288c) (Baker's yeast)) (P32657 whole entry, the tested form may be a part): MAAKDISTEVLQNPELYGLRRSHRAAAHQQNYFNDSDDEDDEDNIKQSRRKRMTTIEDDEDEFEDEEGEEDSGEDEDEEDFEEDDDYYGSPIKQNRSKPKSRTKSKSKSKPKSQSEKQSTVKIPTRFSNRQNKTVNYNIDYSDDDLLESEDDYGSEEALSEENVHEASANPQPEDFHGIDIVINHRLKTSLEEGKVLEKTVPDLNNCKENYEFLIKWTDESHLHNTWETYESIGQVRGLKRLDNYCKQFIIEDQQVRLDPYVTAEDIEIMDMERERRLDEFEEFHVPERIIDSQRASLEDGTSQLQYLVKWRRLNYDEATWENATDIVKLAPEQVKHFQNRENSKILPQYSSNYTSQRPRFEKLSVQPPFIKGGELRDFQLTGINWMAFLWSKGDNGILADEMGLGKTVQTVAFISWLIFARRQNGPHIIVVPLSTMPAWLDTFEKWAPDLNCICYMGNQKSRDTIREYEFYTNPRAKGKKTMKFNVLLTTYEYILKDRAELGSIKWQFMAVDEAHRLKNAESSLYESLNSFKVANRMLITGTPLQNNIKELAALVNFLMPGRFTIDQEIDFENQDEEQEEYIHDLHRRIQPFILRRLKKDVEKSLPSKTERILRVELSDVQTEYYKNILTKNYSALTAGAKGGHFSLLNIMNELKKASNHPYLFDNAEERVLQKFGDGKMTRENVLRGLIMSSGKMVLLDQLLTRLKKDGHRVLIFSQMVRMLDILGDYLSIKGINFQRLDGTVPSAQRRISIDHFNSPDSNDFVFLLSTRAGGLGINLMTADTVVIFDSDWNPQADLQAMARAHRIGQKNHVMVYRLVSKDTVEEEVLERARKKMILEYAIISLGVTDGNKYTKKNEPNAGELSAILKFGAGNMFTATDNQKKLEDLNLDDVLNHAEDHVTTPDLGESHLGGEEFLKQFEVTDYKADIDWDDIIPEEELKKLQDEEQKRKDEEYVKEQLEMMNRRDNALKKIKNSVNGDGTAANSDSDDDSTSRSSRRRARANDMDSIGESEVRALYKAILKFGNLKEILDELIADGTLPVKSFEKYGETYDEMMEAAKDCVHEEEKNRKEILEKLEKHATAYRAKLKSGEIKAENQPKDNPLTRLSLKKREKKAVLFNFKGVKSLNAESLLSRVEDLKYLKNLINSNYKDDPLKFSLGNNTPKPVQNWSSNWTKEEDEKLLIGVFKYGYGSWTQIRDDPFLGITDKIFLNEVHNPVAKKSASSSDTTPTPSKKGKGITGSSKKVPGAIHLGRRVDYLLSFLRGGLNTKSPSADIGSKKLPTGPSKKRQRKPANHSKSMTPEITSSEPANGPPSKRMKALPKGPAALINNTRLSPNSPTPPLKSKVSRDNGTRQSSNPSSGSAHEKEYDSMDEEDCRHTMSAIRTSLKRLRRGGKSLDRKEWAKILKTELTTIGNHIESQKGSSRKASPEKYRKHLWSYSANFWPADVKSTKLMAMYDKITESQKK

From ChEMBL document CHEMBL3988442, “University of Dundee, Small-Polar-MMV Screening Library” (2021) come the findings set out here.

For some of these results: Potency and affinity values are given separately.

Chain of Protein translocase subunit SecA (Escherichia coli (strain K12)) (P10408 whole entry): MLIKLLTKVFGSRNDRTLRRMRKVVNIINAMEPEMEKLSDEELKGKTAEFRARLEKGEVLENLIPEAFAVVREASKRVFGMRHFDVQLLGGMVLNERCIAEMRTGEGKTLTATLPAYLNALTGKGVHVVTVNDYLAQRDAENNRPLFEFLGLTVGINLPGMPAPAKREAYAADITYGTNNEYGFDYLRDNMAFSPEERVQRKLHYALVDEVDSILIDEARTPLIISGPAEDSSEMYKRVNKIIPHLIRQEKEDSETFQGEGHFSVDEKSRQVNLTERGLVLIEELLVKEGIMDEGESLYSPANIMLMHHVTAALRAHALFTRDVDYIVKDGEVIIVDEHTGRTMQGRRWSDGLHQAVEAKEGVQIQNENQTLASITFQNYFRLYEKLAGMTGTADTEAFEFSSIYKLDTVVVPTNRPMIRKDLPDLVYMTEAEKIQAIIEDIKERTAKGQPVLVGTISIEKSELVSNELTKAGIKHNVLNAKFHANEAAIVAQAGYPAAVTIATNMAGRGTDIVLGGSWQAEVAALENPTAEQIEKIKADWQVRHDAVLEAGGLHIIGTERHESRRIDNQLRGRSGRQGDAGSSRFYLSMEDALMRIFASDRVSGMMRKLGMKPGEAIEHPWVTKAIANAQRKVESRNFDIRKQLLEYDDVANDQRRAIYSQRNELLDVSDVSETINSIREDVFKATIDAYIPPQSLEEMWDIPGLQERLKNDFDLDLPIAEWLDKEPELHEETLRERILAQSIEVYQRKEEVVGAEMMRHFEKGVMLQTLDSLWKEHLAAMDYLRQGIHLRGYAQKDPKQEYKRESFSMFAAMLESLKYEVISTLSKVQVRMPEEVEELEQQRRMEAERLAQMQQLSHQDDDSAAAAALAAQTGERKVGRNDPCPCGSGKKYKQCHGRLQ

`O=C(c1ccnnc1)N1C[C@@H](OCC2CCCC2)[C@H]2OCCC[C@H]21`: the Percent Effect in assay [1] is -7.56%; in assay [2], 8.11%; in assay [3], 0.254%; in [4], -1.77%; in the assay on Trypanosoma cruzi, -1.95%; in assay [5], 3.33%. For the same compound, the Percent Effect in [6] is 11.8%; in the assay filed under Homo sapiens, -12.9%; in assay [7], 12.9%; in assay [8], -8.54%; in [9], -5.93%.

`CCN(CC1CCOC1)C(=O)c1ccccc1NS(=O)(=O)CC` (stereo not drawn): the Percent Effect in assay [1] is -5.12%; in [2], 7.89%; in [3], -0.433%; in assay [4], -1.92%; in the assay on Trypanosoma cruzi, 1.03%; in assay [5], -1.08%. Besides, the Percent Effect in assay [6] is 6.34%; in the assay listed under Homo sapiens it was -2.41%; in assay [7], 7.39%; in assay [8] it was 18.5%; in assay [9], -4.83%.

On to `COc1ccc(CN2CCC3(CC(=O)N(c4cncnc4)C3)C2)cc1` (stereo not drawn), for which the Percent Effect in assay [1] is -1.48%; in assay [2], 16.2%; in assay [3] it was 5.08%; in assay [4], -9.74%; in the assay on Trypanosoma cruzi, -3.81%; in assay [5] it was -7.33%. Besides, the Percent Effect was 12.9% in assay [6]; 5.2% in the assay listed under Homo sapiens; 1.08% in assay [7]; 7.69% in assay [8]; -3.32% in assay [9].

As for `COCC(=O)N1CC[C@@H]2CN(Cc3cccc(Cl)c3)S(=O)(=O)[C@@H]2CC1`, the Percent Effect in assay [1] was -3.3%; in assay [2] it was 10.7%; in assay [3] it was -2.58%; in [4] it was -5.34%; with Trypanosoma cruzi it was -6.18%; in assay [5], -55%. The Percent Effect is 9.74% in assay [6]; 5.42% in the assay listed under Homo sapiens; -3.12% in assay [7]; 12.5% in assay [8]; -5.91% in [9].

Regarding `O=C(COc1cccc(Br)c1)N1CCOCC1c1ncon1` (stereo not drawn), the Percent Effect was -1.32% in assay [1]; -2.7% in assay [2]; -2.58% in assay [3]; -3.06% in [4]; 6.13% in the assay with Trypanosoma cruzi; 1.6% in [5]. For the same compound, the Percent Effect in assay [6] was 1.44%; in the assay listed under Homo sapiens it was -26.1%; in assay [7], 1.48%; in assay [8], -1.24%; in assay [9] it was -4.52%.

Consider `CCN1CCN(C(=O)c2cnn(-c3ccccc3Cl)c2)CC1`, for which the Percent Effect in [1] is -4.44%; in [2], 5.41%; in assay [3] it was -8.79%; in assay [4] it was 9.91%; in the assay on Trypanosoma cruzi it was -2.36%; in [5], -1.6%. The Percent Effect was 1.62% in assay [6]; 10.3% in the assay filed under Homo sapiens; 10.3% in assay [7]; 13.6% in [8]; -7.79% in [9].

On to `O=C(c1cnoc1)N1CCC[C@]2(C[C@@H](OCc3ccccn3)CO2)C1`, for which the Percent Effect in assay [1] is -1.86%; in [2] it was 21.9%; in assay [3], -6.83%; in assay [4], 23.6%; with Trypanosoma cruzi it was 5.56%; in assay [5], -1.6%. The Percent Effect is 12.8% in assay [6]; 1.81% in the assay listed under Homo sapiens; 6.25% in assay [7]; 8.64% in [8]; -6.46% in [9].

In the case of `Cc1csc(N2CCCN(C(=O)C(C)n3ccnc3)CC2)n1` (stereo not drawn), the Percent Effect is -4.19% in assay [1]; 8.11% in assay [2]; 5.77% in assay [3]; 0.506% in assay [4]; 6.78% in the assay on Trypanosoma cruzi; -2.77% in [5]. The Percent Effect in assay [6] is -0.718%; in the assay filed under Homo sapiens, 10.8%; in assay [7], 5.94%; in assay [8] it was 15.8%; in assay [9], 1.79%.
